Assay results as given in ChEMBL document CHEMBL2218924, “A broad activity screen in support of a chemogenomic map for kinase signalling research and drug discovery” (Biochem J, 2013).

How the values were obtained:
[1] = molecular target: Protein kinase C eta type (Homo sapiens) (UniProt P24723); settings: at 1 µM
[2] = molecular target: Protein kinase C eta type (Homo sapiens) (UniProt P24723); settings: at 10 µM
[3] = molecular target: Protein kinase C theta type (Homo sapiens) (UniProt Q04759); settings: at 1 µM
Protein kinase C theta type (Homo sapiens), sequence (Q04759 whole entry, looked up): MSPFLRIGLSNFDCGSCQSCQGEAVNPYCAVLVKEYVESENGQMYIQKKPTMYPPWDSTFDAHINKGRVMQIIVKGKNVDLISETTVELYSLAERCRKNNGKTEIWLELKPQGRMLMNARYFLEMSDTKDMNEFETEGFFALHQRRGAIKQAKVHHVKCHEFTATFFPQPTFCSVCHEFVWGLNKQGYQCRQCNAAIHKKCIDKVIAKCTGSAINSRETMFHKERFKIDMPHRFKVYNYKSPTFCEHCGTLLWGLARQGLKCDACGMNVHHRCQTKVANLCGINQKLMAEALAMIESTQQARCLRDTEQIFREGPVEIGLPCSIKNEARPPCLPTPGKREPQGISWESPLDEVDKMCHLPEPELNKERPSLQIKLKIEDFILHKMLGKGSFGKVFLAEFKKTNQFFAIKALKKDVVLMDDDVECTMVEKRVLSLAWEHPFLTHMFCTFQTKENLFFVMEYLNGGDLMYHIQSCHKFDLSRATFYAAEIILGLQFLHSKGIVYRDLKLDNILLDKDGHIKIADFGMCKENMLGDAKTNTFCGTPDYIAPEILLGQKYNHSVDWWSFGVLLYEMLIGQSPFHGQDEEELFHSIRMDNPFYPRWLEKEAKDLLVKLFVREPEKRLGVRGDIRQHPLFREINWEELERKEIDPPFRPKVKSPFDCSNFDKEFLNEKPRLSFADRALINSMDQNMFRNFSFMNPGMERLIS

[4] = molecular target: Protein kinase C theta type (Homo sapiens) (UniProt Q04759); settings: at 10 µM
[5] = molecular target: T1, Protein kinase C iota type (Homo sapiens) (UniProt P41743); settings: at 1 µM
T1 sequence (whole entry): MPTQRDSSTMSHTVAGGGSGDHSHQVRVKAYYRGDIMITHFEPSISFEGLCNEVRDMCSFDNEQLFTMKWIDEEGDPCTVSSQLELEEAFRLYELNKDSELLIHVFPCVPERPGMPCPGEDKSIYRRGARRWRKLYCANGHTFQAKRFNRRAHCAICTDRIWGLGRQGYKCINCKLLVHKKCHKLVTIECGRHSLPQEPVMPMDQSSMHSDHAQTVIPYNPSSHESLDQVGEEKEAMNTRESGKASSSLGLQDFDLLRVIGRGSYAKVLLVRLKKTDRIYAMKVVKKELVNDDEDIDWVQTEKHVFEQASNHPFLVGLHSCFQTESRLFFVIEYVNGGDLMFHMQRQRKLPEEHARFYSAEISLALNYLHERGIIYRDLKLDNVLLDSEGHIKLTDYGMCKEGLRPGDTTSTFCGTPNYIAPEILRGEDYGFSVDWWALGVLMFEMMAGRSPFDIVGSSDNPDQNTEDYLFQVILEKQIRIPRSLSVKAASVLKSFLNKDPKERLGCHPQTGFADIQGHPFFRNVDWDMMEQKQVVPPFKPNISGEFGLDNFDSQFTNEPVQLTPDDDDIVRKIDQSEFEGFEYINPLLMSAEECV

[6] = molecular target: T1, Protein kinase C iota type (Homo sapiens); settings: at 10 µM
[7] = molecular target: T2, Serine/threonine-protein kinase D1 (Homo sapiens) (UniProt Q15139); settings: at 1 µM
T2 sequence (whole entry): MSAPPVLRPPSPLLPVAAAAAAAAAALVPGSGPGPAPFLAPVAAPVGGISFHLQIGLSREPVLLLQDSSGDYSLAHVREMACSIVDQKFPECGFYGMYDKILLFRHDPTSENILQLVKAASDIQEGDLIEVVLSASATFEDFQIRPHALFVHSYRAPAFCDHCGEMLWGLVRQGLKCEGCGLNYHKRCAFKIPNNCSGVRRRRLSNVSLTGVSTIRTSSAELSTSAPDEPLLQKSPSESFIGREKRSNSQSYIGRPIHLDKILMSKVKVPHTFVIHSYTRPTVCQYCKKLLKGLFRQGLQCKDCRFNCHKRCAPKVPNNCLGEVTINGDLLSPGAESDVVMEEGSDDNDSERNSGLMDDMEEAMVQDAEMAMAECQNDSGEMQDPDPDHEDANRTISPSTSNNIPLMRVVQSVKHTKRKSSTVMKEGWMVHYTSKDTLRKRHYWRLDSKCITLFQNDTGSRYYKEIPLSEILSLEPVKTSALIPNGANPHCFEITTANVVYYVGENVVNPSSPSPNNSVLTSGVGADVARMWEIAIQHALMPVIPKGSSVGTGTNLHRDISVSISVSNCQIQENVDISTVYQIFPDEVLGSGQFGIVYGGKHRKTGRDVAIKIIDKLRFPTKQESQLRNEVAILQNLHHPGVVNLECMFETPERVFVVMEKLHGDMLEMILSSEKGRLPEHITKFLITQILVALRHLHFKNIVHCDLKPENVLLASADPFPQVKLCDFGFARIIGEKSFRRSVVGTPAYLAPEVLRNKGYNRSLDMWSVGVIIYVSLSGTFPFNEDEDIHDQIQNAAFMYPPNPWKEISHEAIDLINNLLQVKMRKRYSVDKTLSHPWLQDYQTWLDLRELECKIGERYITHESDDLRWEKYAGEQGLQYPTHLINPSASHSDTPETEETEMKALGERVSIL

[8] = molecular target: T2, Serine/threonine-protein kinase D1 (Homo sapiens); settings: at 10 µM
[9] = molecular target: T3, Serine/threonine-protein kinase D2 (Homo sapiens) (UniProt Q9BZL6); settings: at 1 µM
T3 sequence (whole entry): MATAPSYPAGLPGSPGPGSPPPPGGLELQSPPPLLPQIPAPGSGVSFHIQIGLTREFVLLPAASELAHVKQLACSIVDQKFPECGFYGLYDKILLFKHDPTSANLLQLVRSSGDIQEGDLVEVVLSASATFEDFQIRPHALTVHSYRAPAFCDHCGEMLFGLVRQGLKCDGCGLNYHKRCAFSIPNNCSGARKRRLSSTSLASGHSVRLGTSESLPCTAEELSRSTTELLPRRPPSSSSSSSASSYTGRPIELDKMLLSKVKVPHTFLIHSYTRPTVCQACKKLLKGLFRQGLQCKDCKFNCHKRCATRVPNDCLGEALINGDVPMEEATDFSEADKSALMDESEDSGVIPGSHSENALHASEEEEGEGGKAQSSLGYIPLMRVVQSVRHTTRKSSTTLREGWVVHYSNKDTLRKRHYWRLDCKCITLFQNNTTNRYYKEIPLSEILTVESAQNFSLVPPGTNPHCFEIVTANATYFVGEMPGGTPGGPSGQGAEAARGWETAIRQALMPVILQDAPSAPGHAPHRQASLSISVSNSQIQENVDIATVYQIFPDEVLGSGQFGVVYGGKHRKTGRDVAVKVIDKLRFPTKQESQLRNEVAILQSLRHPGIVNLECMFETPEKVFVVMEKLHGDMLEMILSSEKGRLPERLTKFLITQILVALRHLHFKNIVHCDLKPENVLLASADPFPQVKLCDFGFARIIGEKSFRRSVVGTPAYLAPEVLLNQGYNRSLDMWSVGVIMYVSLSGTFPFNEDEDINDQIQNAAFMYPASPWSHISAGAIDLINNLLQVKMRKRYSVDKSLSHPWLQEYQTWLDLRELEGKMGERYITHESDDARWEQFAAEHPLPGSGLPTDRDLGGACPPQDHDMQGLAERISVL

[10] = molecular target: T4, cGMP-dependent protein kinase 1 (Homo sapiens) (UniProt Q13976); settings: at 1 µM
T4 sequence (whole entry): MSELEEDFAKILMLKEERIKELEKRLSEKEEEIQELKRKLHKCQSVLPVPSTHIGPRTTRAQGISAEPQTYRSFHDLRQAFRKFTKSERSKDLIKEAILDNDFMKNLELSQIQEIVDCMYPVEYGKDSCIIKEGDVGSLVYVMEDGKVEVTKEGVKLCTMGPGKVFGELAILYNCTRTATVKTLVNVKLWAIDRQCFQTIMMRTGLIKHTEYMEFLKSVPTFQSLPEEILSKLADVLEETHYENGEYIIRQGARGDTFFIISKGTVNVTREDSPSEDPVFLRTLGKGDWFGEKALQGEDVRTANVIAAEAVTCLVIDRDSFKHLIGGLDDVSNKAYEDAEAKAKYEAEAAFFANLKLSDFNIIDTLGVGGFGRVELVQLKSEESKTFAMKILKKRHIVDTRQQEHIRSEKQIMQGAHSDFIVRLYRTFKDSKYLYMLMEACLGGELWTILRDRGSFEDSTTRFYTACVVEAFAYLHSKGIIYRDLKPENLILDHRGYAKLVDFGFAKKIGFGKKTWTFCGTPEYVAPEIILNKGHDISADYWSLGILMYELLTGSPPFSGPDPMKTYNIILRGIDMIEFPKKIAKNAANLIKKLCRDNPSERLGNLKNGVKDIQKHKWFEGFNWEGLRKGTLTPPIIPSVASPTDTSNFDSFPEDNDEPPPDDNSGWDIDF

[11] = molecular target: T4, cGMP-dependent protein kinase 1 (Homo sapiens); settings: at 10 µM
[12] = molecular target: T4, cGMP-dependent protein kinase 1 (Homo sapiens); settings: at 1 µM; remark: listed apart in the source
[13] = molecular target: T4, cGMP-dependent protein kinase 1 (Homo sapiens); settings: at 10 µM; remark: listed apart in the source
[14] = molecular target: T5, MAP kinase-activated protein kinase 5 (Homo sapiens) (UniProt Q8IW41); settings: at 1 µM
T5 sequence (whole entry): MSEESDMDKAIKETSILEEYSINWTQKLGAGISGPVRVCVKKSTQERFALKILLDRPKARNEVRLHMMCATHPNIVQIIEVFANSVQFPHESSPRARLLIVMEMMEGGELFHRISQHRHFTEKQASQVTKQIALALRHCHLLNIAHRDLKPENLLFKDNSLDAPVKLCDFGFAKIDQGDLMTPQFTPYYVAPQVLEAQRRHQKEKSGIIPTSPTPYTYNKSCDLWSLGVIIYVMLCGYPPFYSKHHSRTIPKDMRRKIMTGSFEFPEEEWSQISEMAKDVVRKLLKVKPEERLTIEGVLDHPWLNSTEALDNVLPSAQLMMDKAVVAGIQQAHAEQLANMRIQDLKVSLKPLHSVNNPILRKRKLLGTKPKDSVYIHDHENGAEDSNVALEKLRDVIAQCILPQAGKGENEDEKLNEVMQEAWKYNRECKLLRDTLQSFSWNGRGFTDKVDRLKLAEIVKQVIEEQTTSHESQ

[15] = molecular target: T5, MAP kinase-activated protein kinase 5 (Homo sapiens); settings: at 10 µM
[16] = molecular target: Serine/threonine-protein kinase N2 (Homo sapiens) (UniProt Q16513); settings: at 1 µM
Serine/threonine-protein kinase N2 (Homo sapiens), sequence (Q16513 whole entry, looked up): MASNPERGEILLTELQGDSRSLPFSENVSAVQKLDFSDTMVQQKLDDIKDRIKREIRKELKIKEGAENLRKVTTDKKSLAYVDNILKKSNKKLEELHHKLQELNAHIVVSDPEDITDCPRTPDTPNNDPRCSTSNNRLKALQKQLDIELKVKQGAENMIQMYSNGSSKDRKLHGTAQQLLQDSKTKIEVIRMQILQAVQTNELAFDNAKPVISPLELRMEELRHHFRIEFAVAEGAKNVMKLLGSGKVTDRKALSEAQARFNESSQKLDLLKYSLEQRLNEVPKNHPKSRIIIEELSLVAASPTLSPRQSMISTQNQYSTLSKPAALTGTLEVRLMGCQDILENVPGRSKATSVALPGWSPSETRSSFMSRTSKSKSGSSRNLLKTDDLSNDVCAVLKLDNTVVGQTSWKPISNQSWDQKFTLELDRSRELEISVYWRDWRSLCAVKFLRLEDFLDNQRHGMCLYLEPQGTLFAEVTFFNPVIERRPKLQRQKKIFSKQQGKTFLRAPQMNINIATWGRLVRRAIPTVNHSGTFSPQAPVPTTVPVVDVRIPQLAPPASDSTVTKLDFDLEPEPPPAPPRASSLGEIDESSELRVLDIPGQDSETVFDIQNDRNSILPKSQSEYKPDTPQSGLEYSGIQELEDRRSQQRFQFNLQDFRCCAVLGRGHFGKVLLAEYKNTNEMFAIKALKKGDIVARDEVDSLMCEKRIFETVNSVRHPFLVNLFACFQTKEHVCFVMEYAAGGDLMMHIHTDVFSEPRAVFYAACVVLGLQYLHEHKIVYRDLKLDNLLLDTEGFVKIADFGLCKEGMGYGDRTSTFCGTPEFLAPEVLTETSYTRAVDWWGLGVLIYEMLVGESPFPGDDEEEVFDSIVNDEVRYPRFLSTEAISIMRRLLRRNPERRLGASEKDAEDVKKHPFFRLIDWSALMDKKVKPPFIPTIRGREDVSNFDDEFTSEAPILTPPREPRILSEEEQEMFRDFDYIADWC

[17] = molecular target: Serine/threonine-protein kinase N2 (Homo sapiens) (UniProt Q16513); settings: at 10 µM
[18] = molecular target: Tyrosine-protein kinase FRK (Homo sapiens) (UniProt P42685); settings: at 1 µM
Tyrosine-protein kinase FRK (Homo sapiens), sequence (P42685 whole entry): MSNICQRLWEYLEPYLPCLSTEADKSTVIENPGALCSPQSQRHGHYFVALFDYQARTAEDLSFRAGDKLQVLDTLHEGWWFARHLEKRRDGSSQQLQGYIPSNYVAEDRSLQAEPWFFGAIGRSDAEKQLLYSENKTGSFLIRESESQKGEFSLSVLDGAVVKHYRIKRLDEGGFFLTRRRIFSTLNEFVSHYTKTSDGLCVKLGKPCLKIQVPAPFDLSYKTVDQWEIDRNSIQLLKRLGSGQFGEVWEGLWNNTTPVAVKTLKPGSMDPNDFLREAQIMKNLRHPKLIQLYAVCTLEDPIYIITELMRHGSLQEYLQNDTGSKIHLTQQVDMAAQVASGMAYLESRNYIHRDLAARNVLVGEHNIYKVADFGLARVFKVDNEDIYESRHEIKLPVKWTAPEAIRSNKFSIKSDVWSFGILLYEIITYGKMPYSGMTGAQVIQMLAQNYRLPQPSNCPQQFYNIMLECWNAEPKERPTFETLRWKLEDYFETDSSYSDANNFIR

[19] = molecular target: Tyrosine-protein kinase FRK (Homo sapiens) (UniProt P42685); settings: at 10 µM
[20] = molecular target: T3, Serine/threonine-protein kinase D2 (Homo sapiens); settings: at 10 µM

Protein kinase C eta type (Homo sapiens), sequence (P24723 whole entry): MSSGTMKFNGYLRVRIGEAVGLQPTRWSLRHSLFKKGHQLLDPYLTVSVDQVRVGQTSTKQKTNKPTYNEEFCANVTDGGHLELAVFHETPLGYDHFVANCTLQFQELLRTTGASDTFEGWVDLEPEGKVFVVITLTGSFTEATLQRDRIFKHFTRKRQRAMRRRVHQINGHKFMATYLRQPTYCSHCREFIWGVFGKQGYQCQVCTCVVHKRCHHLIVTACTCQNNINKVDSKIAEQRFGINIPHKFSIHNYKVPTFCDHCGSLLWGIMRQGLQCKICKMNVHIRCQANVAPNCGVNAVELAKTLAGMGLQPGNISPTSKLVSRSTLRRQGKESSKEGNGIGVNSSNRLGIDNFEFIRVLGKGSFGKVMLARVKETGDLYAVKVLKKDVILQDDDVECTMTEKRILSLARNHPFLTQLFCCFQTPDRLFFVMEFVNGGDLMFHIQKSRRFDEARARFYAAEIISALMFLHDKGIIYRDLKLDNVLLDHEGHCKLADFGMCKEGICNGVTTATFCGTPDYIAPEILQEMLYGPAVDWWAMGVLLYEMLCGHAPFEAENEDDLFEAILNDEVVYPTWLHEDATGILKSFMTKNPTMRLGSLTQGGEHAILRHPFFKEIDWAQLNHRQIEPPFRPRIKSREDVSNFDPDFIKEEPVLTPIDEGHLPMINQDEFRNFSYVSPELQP

O=c1c2ccccc2[nH]c(=S)n1CCN1CCC(=C(c2ccc(F)cc2)c2ccc(F)cc2)CC1
residual activity [1]: 106%
residual activity [2]: 83%
residual activity [3]: 110%
residual activity [4]: 109%
residual activity [5]: 109% (inactive)
residual activity [6]: 81%
residual activity [7]: 113%
residual activity [8]: 84%
residual activity [9]: 100%
residual activity [10]: 107%
residual activity [11]: 103%
residual activity [12]: 86%
residual activity [13]: 87%
residual activity [14]: 94%
residual activity [15]: 74%
residual activity [16]: 114%
residual activity [17]: 109%
residual activity [18]: 101%
residual activity [19]: 89%

Nc1nc(Nc2ccc(S(N)(=O)=O)cc2)nn1C(=S)Nc1c(F)cccc1F
residual activity [1]: 30%
residual activity [2]: 4%
residual activity [3]: 10%
residual activity [4]: 2%
residual activity [6]: 80%
residual activity [7]: 2%
residual activity [8]: 4%
residual activity [9]: 45%
residual activity [20]: 6%
residual activity [14]: 32%
residual activity [15]: 2%
residual activity [16]: 5%
residual activity [17]: 2%
residual activity [18]: 20%
residual activity [19]: 0%

N#Cc1cnc2cnc(NCc3cccnc3)cc2c1Nc1ccc(F)c(Cl)c1
residual activity [1]: 85%
residual activity [2]: 83%
residual activity [3]: 4%
residual activity [4]: 5%
residual activity [7]: 80%
residual activity [8]: 39%
residual activity [9]: 101%
residual activity [20]: 91%
residual activity [10]: 4%
residual activity [11]: 9%
residual activity [14]: 78%
residual activity [15]: 101%
residual activity [16]: 4%
residual activity [17]: 3%
residual activity [18]: 28%
residual activity [19]: 22%

CC(=O)c1ccc(N2CCOCC2)cc1O
residual activity [1]: 92%
residual activity [2]: 84%
residual activity [3]: 109%
residual activity [4]: 102%
residual activity [5]: 84% (inactive)
residual activity [6]: 106%
residual activity [7]: 92%
residual activity [8]: 95%
residual activity [9]: 93%
residual activity [20]: 109%
residual activity [14]: 77%
residual activity [15]: 109%
residual activity [16]: 100%
residual activity [17]: 109%
residual activity [18]: 109%
residual activity [19]: 99%
